Assay [1] is described as follows: P. berghei load reduction in hepatocytes – cell-based, HepG2, luciferase luminescence, HepG2 viability, primary screen (AID 624349; in the data active = parasite load remaining mostly below about 12%, no sharp cut-off; inactive = mostly above about 10%;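 note: 100% = mean of DMSO negative control wells on the same plate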). The settings on record: P. berghei liver stage in HepG2, luciferase luminescence, concentration not given here; parasite load remaining: stronger effect = lower value; viability: measured here: HepG2 viability without parasites.
The nature of assay [2]: Wnt pathway potentiators raising nuclear beta-catenin – imaging, WNT3A-conditioned medium, mouse C2C12, NPC library, primary screen (AID 1117326; in the data active = nuclear beta-catenin stimulation mostly above about 4.2%, no sharp cut-off; inactive = mostly below about 10%). The following applies: stronger effect = higher value.
Assay [3] can be described thus: stimulators of insulin release from INS-1E, primary screen, cell-based, 5 mM glucose, NPC library (AID 1117329;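 active = compound raises insulin release from rat beta cells at 5 mM glucose, no numeric limit stated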). The following applies: rat INS-1E insulin secretion, at 10 µM, stronger effect = higher value.
A short description of assay [4]: growth inhibition of GSK3B-pretreated HCT116 cells – cell-based, CellTiter-Glo, 0.2 to 20 µM (AID 1117336;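 active = compounds lowering colon cancer cell viability after pretreatment blocking the GSK3B kinase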). The settings on record: HCT116 viability after GSK3B inhibitor, at 20 µM, stronger effect = higher value.
Assay [5] can be described thus: inhibition of endothelial tube formation, primary screen, imaging, VEGF stimulated, CD31 staining, tube area, NPC library (AID 1117340;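 active = compound that reduces growth-factor-driven endothelial tube area in a mixed cell culture, no cutoff stated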). The settings on record: VEGF-stimulated ADSC/ECFC co-culture, at 10 µM, stronger effect = higher value.
The nature of assay [6]: GLP1 release stimulators, primary, NCI-H716, NPC library (AID 1117341;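 active = compound raises GLP1 secretion from the human gut endocrine cells, with no numeric limit stated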). The settings on record: NCI-H716 cells, at 10 µM, stronger effect = higher value.
Assay [7] can be described thus: HCT116 colon cancer cell growth inhibition, primary screen, CellTiter-Glo luminescence, NPC library (AID 1117342;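 active = compounds that lower survival of HCT116 colon cancer cells in the luminescence readout, no numeric limit stated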). The settings on record: at 20 µM (top of the series).
The nature of assay [8]: reduced SW480 viability measured with CellTiter-Glo, NPC library, primary (AID 1117343;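 active = compounds that lower viability of the colon cancer cells in the luminescence readout, with no numeric limit stated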). The settings on record: CellTiter-Glo luminescence; at 20 µM (top of the series). (Cellular ATP, detected with luciferase, serves as a proxy for viable cell number.)
Assay [9] can be described thus: NPC library primary testing for decreased DLD-1 cell viability via CellTiter-Glo (AID 1117346;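 active = compounds that lower survival of DLD-1 colon cancer cells in the luminescence readout, no cutoff given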). The settings on record: DLD-1 viability, CellTiter-Glo luminescence; at 20 µM (top of the series).
A short description of assay [10]: EMT-state selective cytotoxicity in co-culture – imaging, PC-3E GFP, TEM4-18 mCherry, primary screen (AID 1345086;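 active = compounds killing one labelled cell type while sparing the other, by normalised counts and ratio limits, not self-fluorescent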;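 for all read-outs here: cells exposed to compound for 72 h before imaging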;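 for red/green cell ratio (normalised): normalised mesenchymal count divided by normalised epithelial count so high means epithelial killing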). The settings on record: PC-3E GFP / TEM4-18 mCherry co-culture, imaging cell counts, at 1 µM; for red/green cell ratio (normalised): actives lie on both sides.
Assay [11] in a line: viability loss with induced miR-34 in A549 – imaging, A549 dox-inducible miR-34, nuclei and caspase counts, primary screen (AID 1347080). The following applies: A549 miR-34 inducible, Hoechst nuclei count, 48 h.
Assay [12] in a line: MELAS cybrid and Rieske KO viability enhancers – cell-based, MELAS cybrids, Rieske KO mouse fibroblasts, CellTiter-Glo, primary screen (AID 1508586;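 active = mean z-score across replicates of 1.96 or higher in either the MELAS or the Rieske mutant cell line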;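 note: z relative to plate mean and SD of compound and empty wells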). The following applies: low glucose.
Assay [13] addresses NAD(+) hydrolase SARM1 (Homo sapiens) (UniProt Q6SZW1). The experiment in a line: blocking NAD cleavage by SARM1 SAM-TIR – cell lysate, NAD-Glo luminescence (AID 1508614;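 active = compound whose remaining NAD level is above about 45 nM, limit read from the data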;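 note: higher remaining NAD means stronger inhibition of SARM1 NADase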). The settings on record: SAM-TIR HEK293T lysate NADase, at 1 µM, stronger effect = higher value.
Assay [14] in a line: galactose survival enhancers in mitochondrial complex I cybrids – cell-based, galactose medium, ATP luminescence, primary screen (AID 1645843;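 active = z-score of at least 1.8 in each of two replicates, scored against plate mean and spread of sample wells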;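 note: positive z means more ATP and so rescue of galactose-driven cybrid death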). The following applies: complex I mutant cybrid cells, 72 h, stronger effect = higher value.
For assay [15], the system named is Aerobactin synthetase IucA (Klebsiella pneumoniae hvKP1). The experiment in a line: IucA enzyme inhibition, primary screen, biochemical, Spectrum library (AID 1346200; call rule not given here;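 note: 100% = wells without compound and 0% = wells lacking enzyme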). The following applies: malachite green pyrophosphate, A620, at 8 µM, stronger effect = lower value.
The nature of assay [16]: yeast 75Q aggregation reduction – 75Q-TubU reporter (AID 1593). The following applies: Yeast 75Q polyglutamine aggregation reporter.
Assay [17] is described as follows: blockers of cytochrome c efflux from mitochondria – biochemical, purified mitochondria (AID 1603).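 Note: mouse liver mitochondria challenged with calcium chloride; signal normalized to the plate average as 100%.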 The settings on record: stronger effect = lower value.
Assay [18] is described as follows: polyglutamine aggregate formation blockers (AID 1604). The settings on record: polyglutamine-induced protein aggregation inhibition assay; stronger effect = higher value; tested at 2.5 µM.
The target in assay [19] is Mitogen-activated protein kinase 7 (Homo sapiens) (UniProt Q13164). The experiment in a line: Gal4-ERK5 driven luciferase induction – cell-based, HTS, primary screen (AID 1508626;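 active = luciferase signal above three times the same-plate solvent-only control wells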;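 note: luciferase driven by Gal4-ERK5 fusion binding five Gal4 sites before minimal TATA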). The following applies: HeLa Gal4-ERK5 transactivation, 18 h, at 5 µM, stronger effect = higher value.
Sequence of Mitogen-activated protein kinase 7 (Homo sapiens) (Q13164 whole entry, looked up, the tested form may be a part): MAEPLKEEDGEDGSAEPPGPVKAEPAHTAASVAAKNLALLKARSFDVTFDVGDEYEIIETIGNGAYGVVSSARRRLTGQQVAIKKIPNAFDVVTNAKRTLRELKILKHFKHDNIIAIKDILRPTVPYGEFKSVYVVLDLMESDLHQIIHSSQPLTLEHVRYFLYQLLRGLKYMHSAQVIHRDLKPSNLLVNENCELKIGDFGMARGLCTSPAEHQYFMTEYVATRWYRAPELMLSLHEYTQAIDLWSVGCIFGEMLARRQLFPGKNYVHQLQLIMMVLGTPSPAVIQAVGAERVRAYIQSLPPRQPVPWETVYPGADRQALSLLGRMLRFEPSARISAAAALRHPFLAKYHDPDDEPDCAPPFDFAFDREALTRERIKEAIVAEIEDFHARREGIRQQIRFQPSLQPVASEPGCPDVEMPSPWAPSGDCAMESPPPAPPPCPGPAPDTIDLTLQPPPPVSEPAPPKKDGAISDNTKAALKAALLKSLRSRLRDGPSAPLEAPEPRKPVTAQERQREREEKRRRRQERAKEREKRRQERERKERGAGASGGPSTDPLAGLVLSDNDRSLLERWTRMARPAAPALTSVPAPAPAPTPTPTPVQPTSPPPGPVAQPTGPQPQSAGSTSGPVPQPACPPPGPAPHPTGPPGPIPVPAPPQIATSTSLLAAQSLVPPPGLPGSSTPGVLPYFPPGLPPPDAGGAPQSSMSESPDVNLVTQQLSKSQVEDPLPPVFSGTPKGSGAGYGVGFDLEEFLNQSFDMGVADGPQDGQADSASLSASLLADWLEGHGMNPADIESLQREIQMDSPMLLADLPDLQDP
Setting [20] is: measured here: epithelial PC-3E GFP cell survival.
Setting [21] is: measured here: mesenchymal TEM4-18 mCherry cell survival.
Where [22] appears, read: measured here: relative caspase fold change +Dox/-Dox.
Where [23] appears, read: measured here: total cells with miR-34 induction, stronger effect = lower value.
Setting [24] is: measured here: total cells without miR-34 induction.
Setting [25] is: MELAS cybrid survival, CellTiter-Glo 48 h, stronger effect = higher value.
Where [26] appears, read: Rieske KO mouse fibroblast survival, CellTiter-Glo 72 h.

Values joined by “and” are separate entries in the source; they are usually repeats but may differ in a detail not shown here. Equal entries are not always repeated. Active and inactive are the calls of the source.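 Rule for the calls, unless noted: active = compounds whose cell count with miR-34 switched on is under 0.7 times the count with it off; inactive = the rest.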

The term viability denotes a read-out of living cells in per cent, often relative to untreated cells.

Sequence of NAD(+) hydrolase SARM1 (Homo sapiens) (Q6SZW1 whole entry, looked up): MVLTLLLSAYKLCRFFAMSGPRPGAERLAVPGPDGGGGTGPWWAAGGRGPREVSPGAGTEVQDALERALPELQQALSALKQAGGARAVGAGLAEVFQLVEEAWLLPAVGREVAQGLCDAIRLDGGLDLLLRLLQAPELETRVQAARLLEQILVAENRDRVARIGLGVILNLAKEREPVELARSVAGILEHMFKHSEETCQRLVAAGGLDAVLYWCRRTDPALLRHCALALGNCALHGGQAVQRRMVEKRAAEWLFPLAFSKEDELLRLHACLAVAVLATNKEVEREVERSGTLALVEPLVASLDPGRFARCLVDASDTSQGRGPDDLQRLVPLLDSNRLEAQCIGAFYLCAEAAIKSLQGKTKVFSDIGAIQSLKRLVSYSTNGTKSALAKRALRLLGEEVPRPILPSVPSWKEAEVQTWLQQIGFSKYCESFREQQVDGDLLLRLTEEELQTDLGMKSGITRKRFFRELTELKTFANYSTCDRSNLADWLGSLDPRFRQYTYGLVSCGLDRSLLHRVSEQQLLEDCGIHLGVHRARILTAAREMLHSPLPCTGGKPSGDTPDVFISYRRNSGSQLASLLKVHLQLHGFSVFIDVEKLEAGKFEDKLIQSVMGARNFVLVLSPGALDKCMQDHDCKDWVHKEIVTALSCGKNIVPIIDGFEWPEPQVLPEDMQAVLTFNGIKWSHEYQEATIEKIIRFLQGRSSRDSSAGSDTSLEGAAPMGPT

Take `c1ccc2c(c1)Nc1ccccc1S2`: in assay [1], the parasite load remaining is 39.8% (inactive). The viability in assay [1] came to 65.3%. Besides, the nuclear beta-catenin stimulation was -1.5% (inactive) in [2] (at 10 µM) and -0.5% in assay [2] (stimulation, at 2 µM). The insulin secretion stimulation in [3] was 1% (inactive). Further, the viability decrease in [4] is 77.7% (active). Also, the tube area decrease in assay [5] is -18.6% (inactive). The GLP1 secretion stimulation in assay [6] was -2.4% (inactive). In addition, the inhibition of viability in assay [7] is 48.1% (inactive). Besides, the viability decrease (inhibition) was 60% (active) in assay [8] and 38% (active) in assay [9]. The red/green cell ratio (normalised) in assay [10] was 0.84 (inactive). Moreover, the results for the normalised cell number in assay [10] (setting [20]) and in [10] (setting [21]) were 0.93 and 0.78, respectively. Further, the fold change in assay [11] (stronger effect = lower value) is 0.885 (inactive) and 0.762 (inactive); in assay [11] (setting [22]), 1.16 and 2.24. The cell count in assay [11] (setting [23]) was 8220 and 7990; in assay [11] (setting [24]), 9300 and 10500. In addition, the z-score is -0.376 (inactive) and 0.48 (inactive) in assay [12] (setting [25]); -0.33 and 0.378 in [12] (setting [26]); -0.355 (inactive) in assay [14]. The remaining NAD in assay [13] is 10 nM (inactive).

For the compound `NN=C(N)N`, the nuclear beta-catenin stimulation in assay [2] (at 10 µM) is 0.8% (inactive); in assay [2] (stimulation, at 2 µM), 6.5%. The insulin secretion stimulation in assay [3] was 1.9% (inactive). In addition, the viability decrease in assay [4] is -34.7% (inactive). The tube area decrease in assay [5] is -0.5% (inactive). Also, the GLP1 secretion stimulation in assay [6] was -3.5% (inactive). Also, in assay [7], the inhibition of viability is 0.63% (inactive). Besides, the viability decrease (inhibition) is 20.2% (inactive) in assay [8] and -6% (inactive) in assay [9]. Also, in [10] (counts scaled to control wells, 1 = unselective), the red/green cell ratio (normalised) is 0.96 (inactive) and 0.91 (inactive). The normalised cell number in assay [10] (setting [20]) was 1.02 and 1.25; in assay [10] (setting [21]), 0.98 and 1.14. For the same compound, in assay [15], the activity remaining is 107% (inactive). Besides, the cell count in assay [11] (setting [24]) is 10500 and 9550 and 9270. Further, in [13], the remaining NAD was 10 nM (inactive). In assay [14], the z-score was 0.575 (inactive) and 0.155 (inactive) and 0.34 (inactive).

The compound `CCCC(C)C1(CC)C(=O)N=C(S)NC1=O` (stereo unspecified) showed a score in [16] of 1.17. For the same compound, the cytochrome c release ratio in [17] was 1.02. Further, in assay [18], the inhibition of aggregation stood at 30.6%. Moreover, in [1], the parasite load remaining was 29.3% (inactive). Moreover, the viability in assay [1] was 123%. Further, the nuclear beta-catenin stimulation is 0.1% (inactive) in assay [2] (at 10 µM) and -0.3% in assay [2] (stimulation, at 2 µM). Besides, the insulin secretion stimulation in [3] is -0.2% (inactive). The viability decrease in [4] was -5.2% (inactive). Moreover, in assay [5], the tube area decrease is -13.6% (inactive). In addition, in assay [6], the GLP1 secretion stimulation is 0.9% (inactive). In assay [7], the inhibition of viability was -4.4% (inactive). Further, the viability decrease (inhibition) in assay [8] was 95.4% (active); in assay [9], 3.85% (inactive). In addition, in assay [10], the red/green cell ratio (normalised) was 1.19 (inactive). Further, the normalised cell number in assay [10] (setting [20]) is 1.01; in [10] (setting [21]) it was 1.21. In addition, the activity remaining in [15] is 91.6% (inactive). For the same compound, the results for the fold change in [11] (stronger effect = lower value) and in [11] (setting [22]) were 0.92 (inactive) and 4.02, respectively. The cell count amounted to 10900 in [11] (setting [23]) and 11900 in [11] (setting [24]). Besides, in assay [13], the remaining NAD is 10 nM (inactive). Also, the luciferase signal in assay [19] was 60 AU (inactive).

Take `Oc1cc(Cl)ccc1Oc1ccc(Cl)cc1Cl`: in assay [1], the parasite load remaining was -1.97% (inactive) and 16.2% (inactive). The viability in [1] is 75.8% and 88.8%. Also, the nuclear beta-catenin stimulation in assay [2] (at 10 µM) is 1.1% (inactive); in assay [2] (stimulation, at 2 µM), 0.7%. Also, in assay [3], the insulin secretion stimulation was 1.4% (inactive). The viability decrease in assay [4] is 48.8% (inactive). Further, in [5], the tube area decrease is 104% (active). Besides, in assay [6], the GLP1 secretion stimulation is 26.8% (active). For the same compound, in assay [7], the inhibition of viability was 95% (active). Also, the viability decrease (inhibition) was 112% (active) in assay [8] and 51.4% (active) in [9]. The red/green cell ratio (normalised) in [10] was 0.82 (inactive). In addition, the values for the normalised cell number in [10] (setting [20]) and in [10] (setting [21]) were 1.03 and 0.84, respectively. In addition, the activity remaining in [15] is 106% (inactive). Also, the fold change in assay [11] (stronger effect = lower value) is 1.03 (inactive) and 0.888 (inactive); in assay [11] (setting [22]), 2.38 and 7.01. Further, the cell count is 7170 and 12100 in [11] (setting [23]); 6950 and 13600 in assay [11] (setting [24]). Also, the z-score is -0.777 (inactive) in [12] (setting [25]), -0.145 in assay [12] (setting [26]) and -1.48 (inactive) in assay [14]. The remaining NAD in assay [13] is 10 nM (inactive). In assay [19], the luciferase signal was 48 AU (inactive).

Values taken from PubChem BioAssay.
